Compound activity (PubChem)
PvdQ inh – P. aeruginosa PvdQ acylase inhibition; purified PvdQ acylase, fluorescence plate reader; inhibition, % at 10 µM; 340,000 compounds, 0.063% hits; in the data active = inhibition above about 30%, passing the limit was not always enough;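 also: 0% = vehicle neutral wells and 100% = reference inhibitor wells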
ARNT-TACC3 inh – disruptors of human ARNT/TACC3 interaction; inhibition, % at 9.99 µM; AlphaScreen His-ARNT PAS-B/GST-TACC3 binding, luminescence; TACC3 fragment carries E629A point mutation; AID 623870; 390,000 compounds, 0.66% hits;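 active = mean inhibition of replicates at least 50% and at least half of replicates each reaching 50%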;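 also: 0% = complete ARNT plus TACC3 wells and 100% = ARNT alone without TACC3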
F508del corr – CFTR F508del correction in bronchial cells; 350,000 compounds, 0.36% hits; CFBE cells, YFP halide quenching; stimulated with forskolin plus potentiator P3; % fluorescence drop versus neutral controls; activity (quench increase), % at 7.58 µM;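 active = mean added fluorescence quench of at least 8% versus neutral control, with both replicates also reaching 8%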;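 also: cells transiently co-express mutant CFTR-F508del with the halide-sensitive YFP; corrector assay measuring rescue of mutant channel to the surface after 24 h compound exposure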
Ecoli rRNA inh – inhibits bacterial ribosomal RNA function over humanized ribosomes | E. coli WT GFP vs humanized-ribosome RFP mutants, fluorescence, 24 h; hits give low values; DMSO median 0, no signal -100 | GFP signal change (wild-type ribosome), % (no concentration beside the values) | 350,000 compounds, 1.6% hits | AID 720706;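 active = significant combined selectivity score with lowered wild-type GFP, culture density cut under 30%, mutant RFP and density less affected; inactive = any of these conditions unmet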
ERAP1 inh – ERAP1 (human) enzyme inhibition; Q9NZ08; recombinant ERAP1, Leu-AMC fluorescence, 60 min; inhibition, % at 10.7 µM; 340,000 compounds, 0.15% hits; AID 652197;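 active = mean replicate inhibition of at least 30%, or all replicates individually reaching that 30% level; inactive = mean below 30% and not every replicate reaching it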;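 also: 0% = neutral control wells and 100% = L-leucinethiol positive control wells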
Target sequence (Q9NZ08 whole entry, looked up): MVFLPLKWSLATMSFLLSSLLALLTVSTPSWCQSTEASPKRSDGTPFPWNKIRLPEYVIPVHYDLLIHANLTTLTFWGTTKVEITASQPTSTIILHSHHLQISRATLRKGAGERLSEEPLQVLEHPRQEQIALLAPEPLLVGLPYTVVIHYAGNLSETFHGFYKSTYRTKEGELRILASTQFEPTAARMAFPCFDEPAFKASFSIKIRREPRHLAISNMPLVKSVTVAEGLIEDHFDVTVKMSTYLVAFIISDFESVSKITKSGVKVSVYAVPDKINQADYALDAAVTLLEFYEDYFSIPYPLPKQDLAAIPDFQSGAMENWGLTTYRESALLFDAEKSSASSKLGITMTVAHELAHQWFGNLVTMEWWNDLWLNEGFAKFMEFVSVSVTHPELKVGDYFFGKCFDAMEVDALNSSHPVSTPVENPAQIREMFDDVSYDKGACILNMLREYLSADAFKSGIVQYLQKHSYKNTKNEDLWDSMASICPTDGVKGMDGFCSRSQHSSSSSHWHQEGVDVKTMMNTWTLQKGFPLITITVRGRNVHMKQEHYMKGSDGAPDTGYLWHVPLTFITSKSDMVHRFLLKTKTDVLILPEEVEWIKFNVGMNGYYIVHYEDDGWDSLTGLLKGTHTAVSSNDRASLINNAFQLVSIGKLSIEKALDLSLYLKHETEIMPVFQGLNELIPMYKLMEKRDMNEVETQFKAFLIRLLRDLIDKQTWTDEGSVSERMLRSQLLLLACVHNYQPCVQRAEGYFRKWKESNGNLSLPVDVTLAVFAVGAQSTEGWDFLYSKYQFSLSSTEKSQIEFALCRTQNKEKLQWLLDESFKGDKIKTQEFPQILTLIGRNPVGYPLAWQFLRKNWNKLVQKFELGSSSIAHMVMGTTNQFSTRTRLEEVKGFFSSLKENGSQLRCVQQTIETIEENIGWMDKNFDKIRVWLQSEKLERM
The depositor's hits bear a star. Most compounds without a hit are left out; they make up all but 2.1% or so of the library.

Results for COc1ccc(-c2ccc(-c3nnn(CC(=O)N4CCOCC4)n3)cc2)cc1 ?
PvdQ inh: -5.8; ARNT-TACC3 inh: -4.5; Ecoli rRNA inh: 20.9; ERAP1 inh: 1.8

How did CCC/C(=C1/c2ccccc2C(=O)N1c1ccccc1)c1ccc(C=O)o1 do in these assays?
F508del corr: 3.3; Ecoli rRNA inh: -24.0*; ERAP1 inh: 0.9

Results for O=C(Nc1ccc(Cl)c(Cl)c1)N[C@H]1CC[C@H](CCNC(=O)c2ccc(F)cc2)O[C@@H]1CO ?
ARNT-TACC3 inh: -2.2; F508del corr: 0.4; Ecoli rRNA inh: -56.7; ERAP1 inh: 0.4

Results for Cc1ccc(C#N)c(SCc2ccccc2F)n1 ?
F508del corr: -3.4; Ecoli rRNA inh: -25.4*; ERAP1 inh: 1.8

How did Cc1ccc(S(=O)(=O)N2[C@@H](c3ccc(Cl)cc3)C(C(=O)O)=CC[C@H]2c2cccc(Cl)c2)cc1 do in these assays?
PvdQ inh: -17.6; ARNT-TACC3 inh: 0.2; F508del corr: 1.8; Ecoli rRNA inh: -41.4; ERAP1 inh: 22.4

Results for CCn1c(C)nc2cc(C(=O)N/N=C/c3ccc(OC)cc3)ccc21 ?
PvdQ inh: -7.5; F508del corr: 0.1; Ecoli rRNA inh: -4.1; ERAP1 inh: 0.4

How did CN1CCN(c2cc(N3CCN(C(=O)c4ccco4)CC3)c3c4c(onc24)-c2ccccc2C3=O)CC1 do in these assays?
PvdQ inh: -16.3; ARNT-TACC3 inh: 39.8

Results for Cc1ccc2c(Cl)c(C(=O)N/N=C/c3cccn3C)sc2c1 ?
PvdQ inh: -10.3; ARNT-TACC3 inh: 0.4; Ecoli rRNA inh: -21.6*; ERAP1 inh: 0.2

Results for O=C(Nc1ccc2c(c1)[C@H]1C[C@H](CC(=O)N3CCc4ccccc4C3)O[C@H](CO)[C@H]1O2)Nc1ccccc1F ?
ARNT-TACC3 inh: -7.5; F508del corr: 0.2; Ecoli rRNA inh: -5.9; ERAP1 inh: 1.9

How did O=C(N/N=C/c1ccc(O)c([N+](=O)[O-])c1)c1ccncc1 do in these assays?
PvdQ inh: 10.4; ARNT-TACC3 inh: 26.8; F508del corr: 0.7; Ecoli rRNA inh: 13.9; ERAP1 inh: 0.9

How did COCC1CN(CCc2ccc(F)cc2)S(=O)(=O)c2c(F)cccc2O1 (stereo not given) do in these assays?
F508del corr: 0.8; Ecoli rRNA inh: -22.1*; ERAP1 inh: -3.0

What do the screens show for `C[C@@H]1CCCCO[C@H](CN(C)Cc2ccc(C(F)(F)F)cc2)[C@@H](C)CN([C@@H](C)CO)C(=O)c2cc(NC(=O)NC3CCCCC3)ccc2O1`?
ARNT-TACC3 inh: -1.3; F508del corr: 2.4; Ecoli rRNA inh: 0.5; ERAP1 inh: 2.9

Results for Cc1ccc(C(=O)N/C(=C\c2cccs2)C(=O)NC2CCCCC2)cc1 ?
PvdQ inh: -8.3; ARNT-TACC3 inh: -2.7; F508del corr: -3.3; Ecoli rRNA inh: -25.4*; ERAP1 inh: -0.5

How did O=C(CNC(=O)c1ccco1)N/N=C/c1ccc(O)c([N+](=O)[O-])c1 do in these assays?
PvdQ inh: 16.3; ARNT-TACC3 inh: 0.1; Ecoli rRNA inh: 2.3; ERAP1 inh: -1.1

Results for CN(C)CCNc1ccc2nnn3c4ccc(O)cc4c(=O)c1c23 ?
PvdQ inh: -6.1; ARNT-TACC3 inh: 44.9; F508del corr: 4.3; Ecoli rRNA inh: -25.9; ERAP1 inh: 1.4

How did CCOc1ccc(S(=O)(=O)N2CCCCC2)cc1NC(=O)c1ccccc1 do in these assays?
PvdQ inh: 0.8; ARNT-TACC3 inh: 5.1; F508del corr: 12.0*; Ecoli rRNA inh: 9.0; ERAP1 inh: 0.4

How did Cn1c(N)c(C(=O)COC(=O)CSc2ccccc2)c(=O)n(C)c1=O do in these assays?
PvdQ inh: 15.1; ARNT-TACC3 inh: 33.2; F508del corr: -0.5; Ecoli rRNA inh: -17.6*; ERAP1 inh: -1.5

What do the screens show for `CC1(C)Cc2ccccc2C(CSc2ccccc2C(=O)O)=N1`?
PvdQ inh: -7.0; F508del corr: -2.0; Ecoli rRNA inh: -24.9*; ERAP1 inh: -0.7

What do the screens show for `CCN(CC(=O)NCc1ccc(F)cc1)CC(=O)Nc1ccccc1-c1ccccc1`?
PvdQ inh: -1.1; ARNT-TACC3 inh: 14.1; F508del corr: -1.3; Ecoli rRNA inh: -33.2*; ERAP1 inh: -3.5

What do the screens show for `COc1ccc(C2CC(c3ccccc3O)=NN2c2ccccc2)cc1` (stereo not given)?
PvdQ inh: 2.6; ARNT-TACC3 inh: 2.1; F508del corr: 0.4; Ecoli rRNA inh: -21.1*; ERAP1 inh: 1.8

What do the screens show for `Cc1ccc(C(=O)NC(C(=O)Nc2ccccc2)c2ccccc2)cc1` (stereo not given)?
PvdQ inh: -2.0; ARNT-TACC3 inh: 0.6; F508del corr: 1.1; Ecoli rRNA inh: -15.3; ERAP1 inh: -0.3

What do the screens show for `COC(=O)C1=C(C)N(Cc2ccc(Br)cc2)C(=S)NC1c1ccccc1` (stereo not given)?
F508del corr: -0.3; Ecoli rRNA inh: -4.9; ERAP1 inh: 2.1

What do the screens show for `N#CC(c1ccccc1)c1cccc(Cl)n1` (stereo not given)?
PvdQ inh: 102.9*; F508del corr: 0.6; Ecoli rRNA inh: 0.8; ERAP1 inh: -3.9

What do the screens show for `CN(C)CCNC(=O)c1cccc2nc3c(ccc4ccccc43)nc12`?
PvdQ inh: -11.3; ARNT-TACC3 inh: 14.8; F508del corr: 18.7*; Ecoli rRNA inh: -52.4; ERAP1 inh: 3.7

What do the screens show for `C/C(=N/NC(=O)c1ccc(-c2ccccc2)cc1)c1cccc(O)c1`?
PvdQ inh: -12.8; ARNT-TACC3 inh: -7.0; F508del corr: 2.8; Ecoli rRNA inh: -25.6*; ERAP1 inh: -3.2

Results for CC(=O)CSc1nc(N)c(C#N)c(-c2cccs2)c1C#N ?
PvdQ inh: 3.1; ARNT-TACC3 inh: -7.3

What do the screens show for `O=[N+]([O-])c1ccc(C[n+]2cc(-c3ccccc3)n3c2CCCCC3)cc1`?
PvdQ inh: -22.2; ARNT-TACC3 inh: -6.1; F508del corr: 0.6; Ecoli rRNA inh: 12.3; ERAP1 inh: 0.6

Results for COc1ccc2nc(-c3ccccc3)cc(C(=O)N3CCC3)c2c1 ?
PvdQ inh: -14.1; ARNT-TACC3 inh: 4.5; F508del corr: 1.7; Ecoli rRNA inh: -10.0; ERAP1 inh: -13.6

What do the screens show for `NC1=C(Br)C(=O)c2ncccc2C1=O`?
PvdQ inh: -12.3; ARNT-TACC3 inh: 63.6*; F508del corr: -4.6; Ecoli rRNA inh: -37.8; ERAP1 inh: 10.2

What do the screens show for `O=C(Nc1ccc2c(c1)OCO2)c1ccc([N+](=O)[O-])cc1[N+](=O)[O-]`?
PvdQ inh: -7.5; ARNT-TACC3 inh: 14.3; F508del corr: -0.1; Ecoli rRNA inh: -18.8*; ERAP1 inh: -5.9

How did COc1cc(OC)c(OC)cc1/C=N/NC(=O)C[n+]1ccccc1 do in these assays?
PvdQ inh: 5.7; ARNT-TACC3 inh: 0.5

Results for O=C(Nc1ccc(Cl)cc1)N1C[C@H]2[C@@H](c3ccccc31)[C@H](CO)N2C(=O)c1ccccn1 ?
ARNT-TACC3 inh: 9.7; F508del corr: 0.1; Ecoli rRNA inh: -19.2*; ERAP1 inh: -1.6
